PubChem BioAssay AID2129 (The Scripps Research Institute Molecular Screening Center, 2009)
The whole screen tested about 320,000 compounds, of which about 2,200 (0.69%) were called active.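 How the source made its calls: active means inhibition above the mean of all tested compounds plus 3 SD, cutoff set per campaign (cut at about 30% in these data); inactive means the rest.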 The full list was thinned out, with actives kept by preference.

Biological target: Bcl-2-like protein 1 (Homo sapiens) (UniProt Q07817)
Test: inhibitors of human Bcl-xL, primary screen, biochemical, fluorescence polarization, HTS (AID 2129);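 further: 0% = DMSO wells and 100% = unlabeled Bim-BH3 peptide competitor; inhibitors lower millipolarization by displacing the labeled peptide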
Details: GST-Bcl-xL / FITC-Bim BH3 peptide fluorescence polarization; at 10.9 µM; active compounds read high

Sequence of Bcl-2-like protein 1 (Homo sapiens) (Q07817 whole entry, looked up): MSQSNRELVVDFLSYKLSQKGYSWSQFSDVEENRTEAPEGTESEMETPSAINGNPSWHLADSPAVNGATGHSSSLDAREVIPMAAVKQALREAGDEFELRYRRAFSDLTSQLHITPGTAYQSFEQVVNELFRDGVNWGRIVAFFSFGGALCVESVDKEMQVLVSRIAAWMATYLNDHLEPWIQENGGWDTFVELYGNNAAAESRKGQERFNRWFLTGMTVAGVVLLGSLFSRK

inhibition, inactive:
CCCCCCCC1(C)NC(=O)N(CC(=O)Nc2cc(C)on2)C1=O (configuration not stated) 3.89%
C#CCOCCOCCOCCNc1nc(N2CCN(C(=O)C([C@@H](C)CC)n3cc(C(N)COC(=O)C(F)(F)F)nn3)CC2)nc(N2CCN(C(=O)[C@H](Cc3ccc(O)cc3)n3cc(C(N)[C@H](C)CC)nn3)CC2)n1 (some centres not stated) 14.5%
COc1ccc(C(=O)COC(=O)CNC(=O)c2cccs2)cc1Br 5.14%
COc1ccccc1NC(=O)C[n+]1ccccc1 -1.13%
CCOC(=O)N1CCN(S(=O)(=O)c2cc(Br)cc3c2N(C(=O)C2CC2)CC3)CC1 -4.43%
CNC(C)C#Cc1ccc2sc3cc(OC)c(OC)cc3c(=O)c2c1 (configuration not stated) 0.94%
COc1cccc(Nc2ncccc2C(=O)O)c1 6.39%
CC1CCN(C(=S)NC(=O)c2ccccc2Br)CC1 1.04%
COCCNc1nnc(SCC(=O)NNC(=O)c2ccco2)s1 4.35%
CC1(C)CCc2nc(SCc3ccccc3)c(C#N)cc2C1 4.14%
O=C(COc1cccc(Cl)c1)NCc1ccccc1 3.14%
COc1ccccc1C1CCN(c2ccc([N+](=O)[O-])cn2)CC1 6.64%
Cc1nn2c(c1-c1ccccc1)N=C(c1ccco1)CC2c1ccccc1 (configuration not stated) 3.95%
CC1=C(C(=O)OCc2ccccc2)C(c2ccco2)n2ncnc2N1 (configuration not stated) 1.01%
Cc1sc(NC(=O)c2ccc3ncsc3c2)c(C(N)=O)c1C 4.75%
CN(C)[C@@H]1C(=O)C(C(N)=O)=C(O)[C@@]2(O)C(=O)C3=C(O)c4c(O)ccc(Cl)c4[C@@H](O)[C@H]3C[C@@H]12 15.2%
NC(=O)COC(=O)c1ccc2c(c1)C(=O)N(Cc1ccco1)C2=O 4.63%
CCN(CC)S(=O)(=O)c1ccc(N2CCN(C)CC2)c(NC(=O)Nc2ccccc2F)c1 5.12%
Cc1ccc(-n2c(C)cc(/C=C(\C#N)C(=O)NCC3CCCO3)c2C)cc1 (configuration not stated) -0.52%
O=C(Nn1c(SCc2ccc([N+](=O)[O-])cc2)nc2ccccc2c1=O)c1ccc(F)cc1 -2.84%
COc1cccc(-c2nc(CS(=O)CC(=O)NCc3ccc(F)cc3)c(C)o2)c1 (configuration not stated) 7.05%
CCOc1ccc(C(=O)NC2CCN(C(=O)Nc3ccccc3OC)CC2)cc1 1.4%
COC(=O)c1sc(=S)n(-c2ccc(Cl)cc2)c1C 8.78%
CCOc1ccc(-n2c(SCC(=O)NC3CCS(=O)(=O)C3)nnc2-c2cccnc2)cc1 (configuration not stated) -6.49%
CC(C)[C@@H](NC(=O)OC(C)(C)C)C(=O)NCC1CCC(C(=O)N[C@@H](Cc2ccccc2)C(=O)O)CC1 (some centres not stated) 7.31%
COc1ccc(CN2CCCC(N3CCc4ccccc4C3)C2)c(O)c1 (configuration not stated) -3.09%
C/C(=N\Nc1ncc(Cl)cc1Cl)c1ccc(S(=O)(=O)NCc2ccco2)cc1 3.34%
CCCCCCn1c(CN2CCCC(C)C2)nc2c1c(=O)n(C)c(=O)n2C (configuration not stated) -0.05%
CN(C(=O)COC(=O)c1nc(Cl)ccc1Cl)C1CCS(=O)(=O)C1 (configuration not stated) -2.39%
Cc1ccc(Cc2cnc(NC(=O)/C(C#N)=C/c3ccc(-c4cccc([N+](=O)[O-])c4)o3)s2)cc1 1.29%
CC(OC(=O)c1ccc2noc(-c3ccccc3)c2c1)C(N)=O (configuration not stated) 2.5%
Cc1cc(S(=O)(=O)NCc2ccccn2)c(Cl)cc1Cl 4.73%
COc1ccc(CNc2nc3c(c(=O)[nH]c(=O)n3C)n2Cc2ccccc2)cc1 2.21%
CC1CCCN(C(=O)c2cc(-c3ccco3)nc3ccccc23)C1 (configuration not stated) 2.8%
COc1ccc(CCNC(=O)CCCCCNC(=O)N2CCn3c2nc2ccccc23)cc1OC 1.04%
O=C(CNC(=O)Cc1ccccc1)N=Nc1c(O)[nH]c2ccc(Br)cc12 10.3%
COc1ccccc1/C=C/C=N/n1c(-c2ccc(Cl)cc2Cl)n[nH]c1=S -7.95%
Cc1cc2ccccc2n1CCNC(=O)COc1ccc2ccccc2c1 4.61%
Cc1cc2c(C)nc(N/N=C/c3ccccc3)nc2o1 2.89%
CC(=O)C1=C(C)NC(C)=C(C(C)=O)C1c1cn(-c2ccccc2)nc1-c1cccs1 -1.97%
COc1cc2nc(CN(C)Cc3ccc(F)cc3)[nH]c(=O)c2cc1OC -1.08%
CCCCOC(=O)CNc1nnc(SCC(=O)OCC)[nH]c1=O 15.6%
O=C(NCCc1ccccc1)C1CCN(S(=O)(=O)c2ccc(Br)s2)CC1 2.98%
CC(C)OC(=O)CN1C(=O)C(=O)c2ccccc21 10.2%
O=C(N1CCCCC1)N1CCN(C(=O)N2CCCCC2)CC1 6.91%
COc1cccc2c1OCC(CN1CCN(C3CCCCC3)C(CCO)C1)=C2 (configuration not stated) 2.11%

inhibition, active:
COc1ccc2nc(N3CCCC(O)C3)c(C#N)cc2c1 (configuration not stated) 32%
Cc1cc2oc3ccc(NCCC4CCCN4C)cc3c(=O)c2cc1C (configuration not stated) 40.9%
CC1CC(C)CN(S(=O)(=O)c2cccc(C(=O)N3C(=O)c4cccc(N)c4C3=O)c2)C1 (configuration not stated) 30.5%
COCCn1c(N)c(NCc2ccccc2)c(=O)[nH]c1=O 64.6%
COc1ccc(CN(C)Cc2nc3cc(OC)c(OC)cc3c(=O)[nH]2)c(OC)c1 85.4%
C=CCSc1nnc(N2C(=O)C(O)=C(C(=O)c3ccco3)C2c2ccc(F)cc2)s1 (configuration not stated) 51.8%
CN1c2ccc(C=O)c3c(C=O)ccc(c23)N(C)C1(C)C 144%
C=CCNc1nnc(SCC(=O)N2CCCCC2)c2ccccc12 108%
COc1ccc(C2C=C(c3ccc(Br)cc3)Nc3nc(NS(C)(=O)=O)nn32)cc1 (configuration not stated) 164%
CCOC(=O)c1cc2n(c1N)-c1ccccc1C2=O 140%
O=C(CCn1c(SCC(=O)c2ccccc2)nc2ccccc2c1=O)NCc1ccc(F)cc1 49.4%
